Assay results as given in PubChem BioAssay AID504690 (Sanford-Burnham Center for Chemical Genomics, 2011).
The campaign covered roughly 350,000 compounds. About 2,700 (0.77%) were called active.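 How the source made its calls: active means inhibition reaching at least a set limit at 20 µM in the primary screen (cut at about 59% in these data); inactive means the rest.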 What follows is part of a selection rich in actives, with near analogues and random picks from the rest.

These molecules were tested on glucose-6-phosphate dehydrogenase-6-phosphogluconolactonase (Plasmodium falciparum 3D7) (assay: PfG6PD enzyme inhibitors, primary screen, biochemical, fluorescence intensity, uHTS (AID 504690;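 further: 0% = DMSO wells with substrate and 100% = DMSO wells lacking glucose-6-phosphate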)). Conditions: PfGluPho enzyme, NADPH resazurin-diaphorase fluorescence; at 20 µM; active compounds read high.

inhibition, active:
O=c1oc2ccccc2cc1-c1cn(-c2ccccc2)c(=S)[nH]1 64%
Cc1cccn2c(CN(C)C3CCCc4ccccc43)c(C(=O)N3CCOCC3)nc12 (stereo not drawn) 62.9%
CCc1c(C)sc(NC(=O)c2cccs2)c1C(N)=O 71%
S=c1[nH]nc(-c2cc(-c3ccsc3)n[nH]2)n1-c1ccccc1 63%
O=C(CN1CCN(c2ccc(O)cc2)CC1)Nc1ccc(-c2ccccc2)cc1 69%
CCOc1ccccc1/C=N/NC(=O)CNC(=O)COc1ccccc1 120%

inhibition, inactive:
O=C(NCCOc1ccccc1)c1ccccc1F -13.3%
Cn1c(N)cc(=O)n(C)c1=S -4.84%
CCOc1ccc(S(=O)(=O)N2CCCC(C(=O)N3CCC(C(N)=O)CC3)C2)cc1Cl (stereo not drawn) -4.54%
O=C(Cn1nc(C(=O)O)c2ccccc2c1=O)Nc1ccc(F)cc1 -5.5%
CCCN(CCC)C(=O)C1c2ccccc2Oc2ccccc21 -24.1%
O=C(NCCN=C1NS(=O)(=O)c2ccccc21)c1ccc(S(=O)(=O)N2CCOCC2)cc1 4.66%
CCOC(=O)c1cc2c(=O)n3ccccc3nc2n(CC(C)C)c1=NC(=O)c1c(-c2c(F)cccc2Cl)noc1C 10.9%
O=C(CC1Oc2ccccc2NC1=O)NCCCN1CCN(Cc2ccccc2)CC1 (stereo not drawn) 17.8%
CN(CC(=O)Nc1cccc2c1CCCC2)S(=O)(=O)c1ccc(Cl)cc1 6.22%
COc1ccc(Cl)cc1NC(=O)CCS(=O)(=O)c1ccc(Br)cc1 43%
O=C(Nc1ccc2ccccc2c1[N+](=O)[O-])c1ccccc1 33.8%
O=c1[nH]c2ccccc2s1 5.6%
O=C1Nc2cc(C(=O)N3CCC(N4CCCCC4)CC3)ccc2S/C1=C\c1ccccc1 -9.66%
COc1ccccc1CN1CC(C(=O)NCCc2cn[nH]c2)CCC1=O (stereo not drawn) -1.62%
O=C(Nc1cccc(S(=O)(=O)N2CCCCC2)c1)c1cncc(Br)c1 9.89%
O=C(C1CC(=O)N(C2CCCCC2)C1)N1CCN(c2ccccc2)CC1 (stereo not drawn) 1.77%
Cc1ccc2nnn(Cc3cccc(C(C)(C)C)c3O)c2c1 4.75%
COC(=O)CSc1nc2c(c(C3CC=CCC3)c1C#N)CCC2 (stereo not drawn) -38.4%
CSc1ccc(S(=O)(=O)N2CCC(C(=O)NCc3ccncc3)CC2)cc1 -30.2%
CC(C)C(c1nnnn1C1CCCCC1)N1CCN(C(=O)c2ccco2)CC1 (stereo not drawn) -12.7%
Cc1cccn2c(CNCC(C)Oc3cccnc3)c(C(=O)N3CCOCC3)nc12 (stereo not drawn) 9.53%
COc1cccc(NC(=O)COC(=O)/C=C/c2ccco2)c1 17.7%
